From PubChem BioAssay AID1259416 (Broad Institute, 2018)
Values joined by “and” are separate entries in the source; they are usually repeats but may differ in a detail not shown here. Identical values can stand only once. Hit rate of the full screen: of about 69,000 compounds, about 2,600 (3.8%) were called active. Cut-off read from the data, not from the text of the source: active = activity change below about -70% (passing the limit was not always enough); inconclusive = no clear call, values can overlap the other calls. What follows is part of a selection rich in actives, with near analogues and random picks from the rest. Where a structure was tested more than once in an assay, its records may differ in their call.

Assay: inhibitors of Toxoplasma growth in IFN-γ-primed hosts – cell-based, primary screen (AID 1259416);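 note: host cells are HeLa cells infected with Toxoplasma gondii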
Conditions: Toxoplasma gondii growth in IFN-gamma-treated host cells; stronger effect = lower value; concentration not given here

Compound	activity change, negative = inhibition
Cc1ccc(C(=O)N2CCC3(CC2)CCN(c2cnn(C)c2)C3=O)cc1	19.8% (inactive)
CC(C)CN1CCC2(C=C(C(=O)N(C)C)c3ccccc32)CC1	-81.7% (active)
COc1ccccc1NC(=O)c1nnn(Cc2nc(-c3cccc(OC)c3OC)oc2C)c1C	-83.3% (active)
O=C(c1cnccn1)N1CCC2(CC(=O)N(c3cccc(F)c3)C2)C1 (stereo not given)	-1.06% (inactive)
Cc1noc(C)c1CN1CC2C[C@H](C(=O)NCCN(C)C)N(C)C2C1 (stereo not given in full)	-7.4% (inactive)
CC1CCN(c2ncnc3c2cnn3CC(=O)Nc2cc(F)cc(F)c2)CC1	-68.2% (inactive)
O=C(O)CC1CCC(c2ccc(-c3ccc(Nc4ccc(C(F)(F)F)nc4)cn3)cc2)CC1 (stereo not given)	-61.2% (inactive)
O=C(O)CCC(=O)N1CC2CCC(C1)N2C(=O)c1ccco1	61.2% (inactive)
O=C(COc1ccccc1Cl)Nc1ccc(Oc2ccc(F)cc2)c(C(F)(F)F)c1	-7.01% (inactive)
CN(C)c1ncccc1CNC(=O)c1cnc2c(c1)nnn2C	2.4% (inactive)
CCOCC1CN(Cc2ccc3c(c2)OCO3)Cc2cncn2C1 (stereo not given)	-0.275% (inactive)
O=C(Nc1ccccc1N1CCOCC1)NC1CCN(C(=O)OCc2ccccc2)CC1	-86.9% (active)
O=C(NCCc1c[nH]c2ccccc12)c1cc(=O)nc2sc(N3CCCC3)nn12	5.09% (inactive)
CC(=O)N1CCCCN2[C@H](CO)[C@H](c3ccc(-c4ccccc4)cc3)[C@@H]2C1	12.2% (inactive)
CCN(CC)c1ncnc2c1cnn2CC(=O)NCc1ccccc1	-95.8% (active)
CCN(CC)Cc1cnc2n1CCN(Cc1csc(C)n1)CC2	4.3% (inactive)
CC(C)C(=O)NS(=O)(=O)c1ccc(NC(=O)c2ccccc2)cc1	5.8% (inactive)
O=C(NCCc1nnc2n1CCNCC2)C1(c2ccccc2)CC12CCCC2 (stereo not given)	-3.83% (inactive)
CN(C)C(=O)C[C@]12COC[C@H]1CN(Cc1ccc3ccccc3n1)C2	-5.46% (inactive)
O=C(/C=C/c1ccc(CN(CCO)CCc2c[nH]c3ccccc23)cc1)NO	-85.7% (active)
COc1ccc(-c2nc3c(s2)CN(S(=O)(=O)c2cccc(Cl)c2C)CC3)cc1	-94.8% (active)
CCOC1C2CCC1N(S(=O)(=O)c1cccc(C)c1)CCO2 (stereo not given)	16.8% (inactive)
CN(C)C(=O)c1cccc(-c2ccccc2[C@@H]2[C@@H](CO)N(C(=O)C3CCCCC3)[C@H]2C#N)c1	-9.68% (inactive)

Compound	activity change, negative = inhibition
Cc1ccc(S(=O)(=O)Nc2cncc(C(=O)NCC(C)C)c2)cc1	-16.9% (inactive)
COc1ccc(-c2noc(CSc3nc(C)cc(=O)[nH]3)n2)cc1OC	32.8% (inactive)
CC(=O)N1C[C@@H]2[C@H](c3ccccc31)[C@H](CO)N2Cc1ccc(Cl)cc1	2.64% (inactive)
O=C(Nc1cccc(Cl)c1)c1c(O)c2cccnc2n(-c2ccc(F)cc2)c1=O	195% (inactive)
Cc1ccsc1C(=O)Nc1ccc(-c2nc(Cn3cccn3)c(C)o2)cc1	-12.6% (inactive)
COc1cccc(-c2nc(C)c(-c3ccc(SCc4cccc5ccccc45)nn3)s2)c1	-1.38% (inactive)
COc1ccc(-c2nc(C)c(CCNC(=O)C(=O)Nc3cccc(OC)c3)s2)cc1	487% (inactive)
CN1C(=O)c2cc(NC(=O)c3ccc4c(c3)OCO4)ccc2OC[C@@H]2O[C@H](CC(=O)O)CC[C@H]21	8.45% (inactive)
CCCC(=O)NCCc1sc(-c2cccc(F)c2)nc1C	257% (inactive)
CN(Cc1noc(C2CCC2)n1)Cc1ncccc1C(=O)O	-0.548% (inactive)
c1ccc(N2CCN(N=C3c4ccccc4-c4ccccc43)CC2)nc1	-103% (active)
O=C(Cn1c(C(=O)c2ccccc2)nc2ccccc21)c1ccc(Br)cc1	-103% (active)
CS(=O)(=O)Nc1ccc(-n2cnc(-c3ccccc3)c2)cn1	11.6% (inactive)
Cc1ccsc1-c1cn(CC2(Cn3ccnc3C)CC2)nn1	8.54% (inactive)
Cc1nc([C@@H]2C[C@H]3CCN(Cc4sccc4C)C[C@@H]3O2)no1	95.8% (inactive)
COc1cc(/C=C/CN2CCC3(CC2)c2ccccc2[C@@H](NC(=O)C(C)C)[C@@H]3OC)ccc1O	12.6% (inactive)
CN1CCN(C(=O)c2cncc(N3CCC4(CCOCC4)CC3)n2)CC1	-7.63% (inactive)
Cc1nc2c(c(=O)[nH]1)CCN(C(=O)c1c(-c3ccccc3Cl)noc1C)C2	11.4% (inactive)
CC(C)C(=O)Nc1cccnc1-c1ccc(C(C)N2CCOCC2)cc1 (stereo not given)	0.361% (inactive)
CC(=O)N1CCC(c2cc3c(ncn3C(C)C)c(-c3ccccc3)n2)CC1	-106% (active)
CN1CCN(c2ccc3nc(-c4c(N)c5c(F)cccc5[nH]c4=O)[nH]c3c2)CC1	-66.4% (inactive) and -77.3% (active)
CCc1nc(CN2CCC3(CC2)C(=O)N(CCc2ccccc2)C(=O)N3C)c(C)[nH]1	-3.85% (inactive)
